Where a name gives a salt, the structure may show the parent alone.
Key:
Test in all cases: Euclidean distance of Cell Painting phenotypic profile (signed KS, 77 features) to DMSO centroid (dimensionless distance); 5 or 10 uM (library dependent); higher = stronger phenotypic change vs DMSO (phenoactivity)
Conditions in all cases: 48 h
786-O = tested on: 786-O
In short: (§1)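 Phenoactivity is computed as Euclidean distance to the median vehicle profile. The profiles, drawn from 77 Harmony features scored as signed Kolmogorov-Smirnov statistics versus same-plate vehicle wells, were corrected for plate position, correlation-weighted and replicate-averaged at the top dose. Stained cells were imaged confocally at 20X (9 fields/well) after 48 h with library compounds at 10 or 5 uM, 0.1% DMSO final, in five cancer lines and a healthy fibroblast line.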

A549 = tested on: A549
In short: as §1

DU145 = tested on: DU145
In short: as §1

FB = tested on: FB
In short: as §1

HEPG2 = tested on: HEPG2
In short: as §1

OVCAR4 = tested on: OVCAR4
In short: as §1

| SMILES | Euclidean distance (786-O) | Euclidean distance (A549) | Euclidean distance (DU145) | Euclidean distance (FB) | Euclidean distance (HEPG2) | Euclidean distance (OVCAR4) |
| --- | --- | --- | --- | --- | --- | --- |
| C[C@]12CC[C@@H]3c4ccc(O)cc4CC[C@H]3[C@@H]1C[C@@H](O)[C@@H]2O [Estriol] | 1.2 | 0.835 | 1.5 | 0.871 | 0.511 | 1.2 |
| COC(=O)CCC(=O)CN [Methyl Aminolevulinate Hydrochloride] | 1.52 | 0.774 | 0.717 | 0.88 | 0.566 | 1.34 |
| O=C(N/N=C/c1ccc([N+](=O)[O-])o1)c1ccc(O)cc1 [Nifuroxazide] | 1.64 | 1.52 | 0.846 | 1.33 | 2.82 | 1.2 |
| CCCC1CC(C(=O)NC(C(C)Cl)C2OC(SC)C(O)C(O)C2O)N(C)C1 (stereo unspecified) [Clindamycin alcoholate] | 1.37 | 0.413 | 1.04 | 0.986 | 1.01 | 1.02 |
| Cc1csc(-c2nnc(Nc3ccc(Oc4ncccc4-c4ccnc(N)n4)cc3)c3ccccc23)c1 | 3.06 | 3.22 | 2.83 | 2.44 | 2.61 | 3.01 |
| O=C(NC[C@H](O)CO)c1ccncc1Nc1ccc(I)cc1F | 2.39 | 2.67 | 2.49 | 3.7 | 1.53 | 2.4 |
| Cc1ccc(Nc2nccc(N(C)c3ccc4c(C)n(C)nc4c3)n2)cc1S(N)(=O)=O [Pazopanib] | 2.13 | 1.89 | 2.31 | 2.44 | 1.94 | 1.78 |
| COC(=O)N[C@H](C(=O)N1CCC[C@H]1C(=O)Nc1ccc([C@@H]2CC[C@@H](c3ccc(NC(=O)[C@@H]4CCCN4C(=O)[C@@H](NC(=O)OC)C(C)C)cc3)N2c2ccc(C(C)(C)C)cc2)cc1)C(C)C [Ombitasvir (ABT-267)] | 1.9 | 1.76 | 1.29 | 1.1 | 1.24 | 1.26 |
| Clc1cccc(Cl)c1NC1=NCCN1 [Clonidine HCl] | 1.05 | 1.46 | 1.32 | 1.16 | 0.83 | 1.24 |
| CCn1cc(-c2ccnc3[nH]c(-c4cccc(CN(C)C)c4)cc23)c(-c2ccc(NC(=O)N(C)C)cc2)n1 | 2.56 | 2.73 | 2.29 | 3.38 | 2.7 | 2.8 |
| COc1cc2nc(N3CCN(C(=O)C4COc5ccccc5O4)CC3)nc(N)c2cc1OC (stereo unspecified) [Doxazosin] | 1.52 | 1.28 | 1.55 | 0.683 | 0.609 | 1.18 |

From the supplement of paper PMC10127200
